High-throughput results: PubChem, several laboratories
Keap1-Nrf2 PPI = inhibitors of human Keap1-Nrf2 protein-protein interaction | Q14145 | Keap1 Kelch-Nrf2 peptide fluorescence polarization, 1536-well | inhibition, % at 9.4 µM | 340,000 compounds, 0.15% hits | AID 504523; in the data active means inhibition above about 12%;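 further: human Keap1 Kelch domain with fluorescein labeled Nrf2 9mer peptide probe; higher means more block of Keap1 binding to Nrf2 peptide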
cardiac RTF act = cardiac RTF calcium sensitization; P19429+P45379; IANBD-labeled TnC RTF fluorescence at EC20 calcium; 0% EC20 calcium, 100% full calcium; activation, % at 7.2 µM; 340,000 compounds, 0.24% hits;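 active means activation above the mean over all tested compounds plus 3 SD, cut at about 30% in these data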;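 further: rise in fluorescence read as greater calcium sensitivity of cardiac thin filaments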
LANA DNA inh = inhibitors of KSHV LANA C-terminal domain DNA binding. MBP-C-LANA/FAM-LBS DNA binding, fluorescence polarization. inhibition, % at 9 µM. 340,000 compounds, 0.078% hits. AID 504423;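 active means highest replicate inhibition at or above 60% at 9 µM, even if other replicates fall short; inactive means all replicates below 60% inhibition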
RTF Ca sens inh = cardiac RTF calcium desensitization; P19429+P45379; IANBD-labeled cardiac RTF, Ca2+ fluorescence; inhibition, % at 7.15 µM; 340,000 compounds, 0.12% hits; AID 493244;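 active means inhibition above the mean inhibition of all tested compounds plus 3 SD, cut at about 17% in these data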;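 further: assay run at fixed EC70 calcium of 1.6 mM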
LANA-H2B inh = blocks KSHV LANA binding to histone H2A/H2B; 320,000 compounds, 0.6% hits; Q9QR71; AID 2629; cell-free LANA-H2A/H2B peptide, fluorescence polarization; inhibition, % (concentration not given with the values); in the data active means inhibition mostly above about 10%, no sharp cut-off; inactive means mostly below about 6.7%
Target sequence (Q9QR71 whole entry, looked up): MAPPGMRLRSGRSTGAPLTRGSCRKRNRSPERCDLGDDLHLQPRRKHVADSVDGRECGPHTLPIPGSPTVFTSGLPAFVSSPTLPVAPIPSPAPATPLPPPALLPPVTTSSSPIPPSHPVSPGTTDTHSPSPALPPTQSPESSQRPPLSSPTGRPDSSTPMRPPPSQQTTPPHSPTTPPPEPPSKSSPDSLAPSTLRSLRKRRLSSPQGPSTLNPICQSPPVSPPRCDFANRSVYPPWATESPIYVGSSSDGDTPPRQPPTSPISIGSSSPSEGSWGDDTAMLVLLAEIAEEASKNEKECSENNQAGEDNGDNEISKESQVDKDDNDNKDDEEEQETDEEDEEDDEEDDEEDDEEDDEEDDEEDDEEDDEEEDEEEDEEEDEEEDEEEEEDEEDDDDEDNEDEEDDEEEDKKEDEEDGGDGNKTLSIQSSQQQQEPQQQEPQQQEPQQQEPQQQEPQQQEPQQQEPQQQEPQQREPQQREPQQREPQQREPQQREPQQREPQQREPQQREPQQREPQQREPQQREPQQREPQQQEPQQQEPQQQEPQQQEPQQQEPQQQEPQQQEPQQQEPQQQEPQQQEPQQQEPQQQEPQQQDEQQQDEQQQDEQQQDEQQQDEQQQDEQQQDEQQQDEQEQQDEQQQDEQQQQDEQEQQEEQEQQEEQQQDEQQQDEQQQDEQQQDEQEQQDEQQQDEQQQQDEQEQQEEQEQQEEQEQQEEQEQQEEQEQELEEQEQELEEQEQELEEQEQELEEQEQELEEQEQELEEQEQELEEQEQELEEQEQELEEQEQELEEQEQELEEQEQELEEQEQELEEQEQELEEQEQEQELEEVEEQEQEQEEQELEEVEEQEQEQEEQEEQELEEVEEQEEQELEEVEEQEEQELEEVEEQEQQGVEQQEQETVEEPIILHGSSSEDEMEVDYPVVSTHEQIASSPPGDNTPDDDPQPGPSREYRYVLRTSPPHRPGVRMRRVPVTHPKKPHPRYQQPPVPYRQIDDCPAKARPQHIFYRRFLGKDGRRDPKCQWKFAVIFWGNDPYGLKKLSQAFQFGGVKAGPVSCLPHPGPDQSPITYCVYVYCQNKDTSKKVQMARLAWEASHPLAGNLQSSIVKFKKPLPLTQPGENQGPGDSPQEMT
Numbers stand for hits. In the library only some 0.98% were active in any assay of this set; here they are far more common.

How did CC(C)COc1ccc(/C=C2/Sc3ccccc3C2=O)cc1 do in these assays?
Keap1-Nrf2 PPI: inactive; cardiac RTF act: inactive; LANA DNA inh: inactive; RTF Ca sens inh: inactive; LANA-H2B inh: inactive

What do the screens show for `CCc1noc(C)c1C(=O)NNC(=O)c1ccccc1`?
Keap1-Nrf2 PPI: inactive; cardiac RTF act: inactive; LANA DNA inh: inactive; RTF Ca sens inh: inactive; LANA-H2B inh: 97

What do the screens show for `COc1ccc(-c2cc(C(=O)N3CCN(c4ccccc4OC)CC3)no2)cc1`?
Keap1-Nrf2 PPI: inactive; cardiac RTF act: inactive; LANA DNA inh: inactive; RTF Ca sens inh: inactive; LANA-H2B inh: 20

Results for O=C(C1=NN(c2ccccc2)C2C(=O)N(c3ccc(Cl)cc3)C(=O)C12)c1ccccc1 (configuration not stated) ?
Keap1-Nrf2 PPI: inactive; cardiac RTF act: 38; LANA DNA inh: inactive; RTF Ca sens inh: inactive; LANA-H2B inh: inactive

How did C[n+]1cc(C(=O)N2CCCCC2)ccc1/C=C/c1c[nH]c2ccccc12 do in these assays?
Keap1-Nrf2 PPI: inactive; cardiac RTF act: 143; LANA DNA inh: inactive; RTF Ca sens inh: inactive; LANA-H2B inh: inactive

How did CNC[C@H]1Oc2ccc(NC(=O)Cc3cn(C)c4ccccc34)cc2CC(=O)N([C@@H](C)CO)C[C@H]1C do in these assays?
Keap1-Nrf2 PPI: inactive; cardiac RTF act: inactive; LANA DNA inh: inactive; RTF Ca sens inh: inactive; LANA-H2B inh: 16

Results for COc1ccccc1N1CCN(C(=O)c2cc(-c3ccc(C)cc3)on2)CC1 ?
Keap1-Nrf2 PPI: inactive; cardiac RTF act: inactive; LANA DNA inh: inactive; RTF Ca sens inh: inactive; LANA-H2B inh: inactive

What do the screens show for `NC(=O)c1ccc(N=Cc2ccc([N+](=O)[O-])s2)cc1`?
Keap1-Nrf2 PPI: inactive; cardiac RTF act: inactive; LANA DNA inh: inactive; RTF Ca sens inh: inactive; LANA-H2B inh: 17

How did CN(C)/C(=N\S(=O)(=O)c1ccccc1)c1ccc(F)cc1 do in these assays?
Keap1-Nrf2 PPI: inactive; cardiac RTF act: inactive; LANA DNA inh: inactive; RTF Ca sens inh: inactive; LANA-H2B inh: 16

Results for Cc1csc(-c2coc3cc(O)cc(C)c3c2=O)n1 ?
Keap1-Nrf2 PPI: inactive; cardiac RTF act: inactive; LANA DNA inh: inactive; RTF Ca sens inh: inactive; LANA-H2B inh: 8.1

How did COc1ccc(S(=O)(=O)N2CCC(C(=O)N[C@@H](C)C(=O)NCc3ccccc3OC)CC2)cc1 do in these assays?
Keap1-Nrf2 PPI: inactive; cardiac RTF act: inactive; LANA DNA inh: inactive; RTF Ca sens inh: inactive; LANA-H2B inh: inactive

Results for COc1ccc2c(n1)Sc1nc3ccccc3nc1N2 ?
Keap1-Nrf2 PPI: inactive; cardiac RTF act: 30; LANA DNA inh: inactive; RTF Ca sens inh: inactive; LANA-H2B inh: inactive

How did COc1cc(NC(=O)CCn2c(=S)oc3ccccc32)cc(OC)c1OC do in these assays?
Keap1-Nrf2 PPI: inactive; cardiac RTF act: inactive; LANA DNA inh: inactive; RTF Ca sens inh: inactive; LANA-H2B inh: inactive

Results for Cc1cc(S(=O)(=O)Nc2ccc(C(=O)NCCCN3CCCC3=O)cc2)ccc1F ?
Keap1-Nrf2 PPI: inactive; cardiac RTF act: inactive; LANA DNA inh: inactive; RTF Ca sens inh: inactive; LANA-H2B inh: inactive

What do the screens show for `CC(C)c1nnc(NC(=O)CCC(=O)NCc2cccs2)s1`?
Keap1-Nrf2 PPI: inactive; cardiac RTF act: inactive; LANA DNA inh: inactive; RTF Ca sens inh: inactive; LANA-H2B inh: 18

How did CN(C)c1ccc(P(=O)(OCc2ccccc2)C(O)c2cccnc2)cc1 (configuration not stated) do in these assays?
Keap1-Nrf2 PPI: inactive; cardiac RTF act: inactive; LANA DNA inh: inactive; RTF Ca sens inh: inactive; LANA-H2B inh: inactive

What do the screens show for `O=C(Nc1ccc(C(=O)NC2CCCCC2)cc1)c1cccnc1`?
Keap1-Nrf2 PPI: inactive; cardiac RTF act: inactive; LANA DNA inh: inactive; RTF Ca sens inh: inactive; LANA-H2B inh: 14

Results for Oc1ccc(C[C@H]2CNCCN2CC2(c3ccccc3)CC2)cc1 ?
Keap1-Nrf2 PPI: inactive; cardiac RTF act: inactive; LANA DNA inh: inactive; RTF Ca sens inh: inactive; LANA-H2B inh: inactive

How did O=C(c1cccc(C(F)(F)F)c1)c1c[nH]c(C(=O)NCC2CCCO2)c1 (configuration not stated) do in these assays?
Keap1-Nrf2 PPI: inactive; cardiac RTF act: inactive; LANA DNA inh: inactive; RTF Ca sens inh: inactive; LANA-H2B inh: active

What do the screens show for `COc1cccc(/C=N/n2c(N)c(S(=O)(=O)c3cccs3)c3nc4ccccc4nc32)c1`?
Keap1-Nrf2 PPI: inactive; cardiac RTF act: inactive; LANA DNA inh: inactive; RTF Ca sens inh: inactive; LANA-H2B inh: inactive

How did CCc1ccc(N2CC(C(=O)N/N=C/c3ccccc3)CC2=O)cc1 (configuration not stated) do in these assays?
Keap1-Nrf2 PPI: inactive; cardiac RTF act: inactive; LANA DNA inh: inactive; RTF Ca sens inh: inactive; LANA-H2B inh: inactive

How did COc1cccc(-n2nnnc2SCC(=O)Nc2ccc(NC(C)=O)cc2)c1 do in these assays?
Keap1-Nrf2 PPI: inactive; cardiac RTF act: inactive; LANA DNA inh: inactive; RTF Ca sens inh: inactive; LANA-H2B inh: inactive

How did COc1ccc(/C=C2\Oc3cc(OC(=O)N4CCOCC4)ccc3C2=O)c(OC)c1 do in these assays?
Keap1-Nrf2 PPI: inactive; cardiac RTF act: 37; LANA DNA inh: inactive; RTF Ca sens inh: inactive; LANA-H2B inh: inactive

What do the screens show for `CC1=C(C)CS(=O)N(S(=O)(=O)c2ccccc2)C1` (configuration not stated)?
Keap1-Nrf2 PPI: inactive; cardiac RTF act: inactive; LANA DNA inh: inactive; RTF Ca sens inh: inactive; LANA-H2B inh: 14

Results for CCn1c(COC(=O)CNC(=O)c2ccccc2)nc2cc(S(=O)(=O)N(C)C)ccc21 ?
Keap1-Nrf2 PPI: inactive; cardiac RTF act: inactive; LANA DNA inh: inactive; RTF Ca sens inh: inactive; LANA-H2B inh: inactive

What do the screens show for `CCOc1ccc(NC(=O)COC(=O)CCC(=O)c2cccs2)cc1`?
Keap1-Nrf2 PPI: inactive; cardiac RTF act: inactive; LANA DNA inh: inactive; RTF Ca sens inh: inactive

Results for CC(C)CC(=O)Nc1nnc(CSCc2ccc(F)cc2)s1 ?
Keap1-Nrf2 PPI: inactive; cardiac RTF act: inactive; LANA DNA inh: 75; RTF Ca sens inh: inactive; LANA-H2B inh: inactive

How did COc1cccc2c1O/C(=N\O)C(C(=O)Nc1cccc(Br)c1)C2 (configuration not stated) do in these assays?
Keap1-Nrf2 PPI: inactive; cardiac RTF act: inactive; LANA DNA inh: inactive; RTF Ca sens inh: inactive; LANA-H2B inh: inactive

What do the screens show for `CCOC(=O)c1sc(NS(=O)(=O)c2ccccc2)nc1C`?
Keap1-Nrf2 PPI: inactive; cardiac RTF act: inactive; LANA DNA inh: inactive; RTF Ca sens inh: inactive; LANA-H2B inh: inactive

What do the screens show for `COCCNC(=S)N1CCN(c2nc(-c3ccc(F)cc3)cs2)CC1`?
Keap1-Nrf2 PPI: inactive; cardiac RTF act: inactive; LANA DNA inh: inactive; RTF Ca sens inh: inactive; LANA-H2B inh: 18

Results for CCCOc1c(Br)cc(C(=O)OCC(=O)NC(=O)c2cccn2C)cc1OC ?
Keap1-Nrf2 PPI: inactive; cardiac RTF act: inactive; LANA DNA inh: inactive; RTF Ca sens inh: inactive; LANA-H2B inh: active

How did O=C(CN(C(=O)Cn1nnc(-c2ccc(F)cc2)n1)c1ccc(F)cc1)NC1CCCC1 do in these assays?
Keap1-Nrf2 PPI: inactive; cardiac RTF act: inactive; LANA DNA inh: inactive; RTF Ca sens inh: inactive; LANA-H2B inh: inactive
